# Data: PubChem BioAssay AID720697 (Broad Institute, 2013)
# Potency and affinity values are given separately. Inconclusive results are not listed. A call without a number means that no potency is given here. Active and inactive are the calls of the source.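 How the source made its calls: active means signal loss with fitted half-maximal concentration at or below twice the top valid tested dose in every test run; inconclusive means runs disagree, flat 30 to 70% signal loss, or poor fit; inactive means all runs flat, opposite direction, or potency beyond limit.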
# Experiment: general mammalian cell viability loss – inhibitor set, cherry-pick, set 2, cytotoxicity control for miR-122 modulator project, dose response (AID 720697)
# Conditions: HEK293T viability, CellTiter-Glo luminescence, 48 h; series mostly up to 26 µM
row,SMILES,outcome
1,COc1ccc(C2SCC(=O)Nc3c2c(=O)[nH]n3C2CCCCCC2)cc1 (configuration not stated),inactive
2,COc1ccc2c(c1)c(CCN)c(C)n2Cc1ccccc1,inactive
